Measured values: PubChem BioAssay AID2314 (National Center for Advancing Translational Sciences (NCATS), 2010)
Screen size: about 300,000 compounds; about 37,000 (12%) were called active. What follows is part of a selection rich in actives, with near analogues and random picks from the rest. Values without a mark were called inactive. Rule as the data show it: active = max response mostly above about 13% (no sharp cut-off); inactive = mostly below about 14%.

Test: Cycloheximide Counterscreen for Small Molecule Inhibitors of Shiga Toxin; also: read at 38.3 µM for the half of the compounds with a filed dose; 0% is about no effect
Settings: cell reporter, cycloheximide protein synthesis inhibition counterscreen; stronger effect = higher value

**Q.** Which max response does the source give for `O=C(Nc1nncs1)c1ccccc1NS(=O)(=O)c1cccs1` here?
**A.** 2.77%

**Q.** With `CC1(c2cccc([N+](=O)[O-])c2)CC(C)(C)N(C(=O)c2ccccc2)c2ccccc21` (stereo not drawn) as the compound, how does the max response read?
**A.** 4.81%

**Q.** For `COc1ccc(C(=O)Nc2ccc(F)cc2F)cc1`, which max response is on record?
**A.** 28.7%

**Q.** With `O=C(c1ccc(Cl)cc1)N1N=C(c2ccccn2)CC1(O)C(F)(F)F` (stereo not drawn) as the compound, how does the max response read?
**A.** -0.573%

**Q.** For `CNc1nc(-c2ccccc2)cc(-c2ccccc2)n1`, which max response is on record?
**A.** -1.91%

**Q.** For `CC(C)[C@H](NC(=O)N1CCn2c1nc1ccccc12)C(=O)NCCc1ccccc1`, which max response is on record?
**A.** 11.9%

**Q.** Which max response does the source give for `CCOc1cc(C(=S)N2CCOCC2)ccc1OS(=O)(=O)c1ccc(Br)cc1` here?
**A.** -1.79%

**Q.** For `O=C(CSc1nnc(-c2cccs2)n1-c1ccccc1)NCc1ccco1`, which max response is on record?
**A.** -2.76%

**Q.** With `O=C(C1CCCO1)N(Cc1ccccc1)c1ccccc1` (stereo not drawn) as the compound, how does the max response read?
**A.** -0.517%

**Q.** Which max response does the source give for `O=C(/C=C/c1ccc(OCc2c(F)cccc2Cl)cc1)N1CCOCC1` here?
**A.** 27.3% (active)

**Q.** With `O=C(CSc1nnc(-c2c[nH]c3ccccc23)n1-c1ccc(F)cc1)NCc1ccco1` as the compound, how does the max response read?
**A.** 11.7% (active)

**Q.** Which max response does the source give for `COc1ccccc1NC(=O)Nc1nnc(Cc2ccc(F)cc2)s1` here?
**A.** -1.91%

**Q.** For `COc1ccc2cc(C(=O)NCC3CCCO3)[nH]c2c1` (stereo not drawn), which max response is on record?
**A.** 62.1% (active)

**Q.** Which max response does the source give for `COc1ccc(-n2ncc3c2CC(C)(C)CC3NC(=O)CCc2c(C)noc2C)cc1` (stereo not drawn) here?
**A.** 1.45%

**Q.** With `Cc1ccc2c(cnn2C(=O)CCC(=O)NC2CCCC2)c1` as the compound, how does the max response read?
**A.** 1.35%

**Q.** With `CC(=O)c1cccc(NC(=O)c2cc(C)nn2-c2ccccc2)c1` as the compound, how does the max response read?
**A.** 12.3% (active)

**Q.** Which max response does the source give for `Cc1cc(=O)[nH]c2nnnn12` here?
**A.** 4.1%

**Q.** With `COC(=O)c1c(NC(=O)c2ccccc2F)sc2c1C(C(=O)OC)CC2` (stereo not drawn) as the compound, how does the max response read?
**A.** 7.34%

**Q.** Which max response does the source give for `NC(=O)C1CCN(C(=O)CC2C(=O)NCCN2Cc2cccc(Oc3ccccc3)c2)CC1` (stereo not drawn) here?
**A.** -2.74%

**Q.** With `Cc1c(C(=O)NCC(c2ccco2)N2CCCC2)oc2ccc(Cl)cc12` (stereo not drawn) as the compound, how does the max response read?
**A.** 37.1% (active)

**Q.** Which max response does the source give for `CCCC(=O)Nc1c(O)c2ccccc2[nH]c1=O` here?
**A.** -3.15%

**Q.** With `COc1ccc(C(=O)Nc2ccc(C3(C#N)CCCC3)cc2)cc1OC` as the compound, how does the max response read?
**A.** 20.7% (active)

**Q.** For `CCSc1nc2sc3c(c2c(=O)[nH]1)CC(C)(C)OC3`, which max response is on record?
**A.** 0.89%

**Q.** Which max response does the source give for `COc1ccc(-n2nc(C(=O)NCC(=O)N3CCCCCC3)c3ccccc3c2=O)cc1Cl` here?
**A.** 1.06%

**Q.** With `CCOC(=O)CSc1nc(C)c(Oc2ccc(Cl)cc2Cl)c(=O)[nH]1` as the compound, how does the max response read?
**A.** -0.833%

**Q.** With `Clc1cc(NC2CCCCC2)ncn1` as the compound, how does the max response read?
**A.** 3.36%

**Q.** With `COc1ccc(C(=O)N2CCc3cc(OC)c(OC)cc3C2c2cccc([N+](=O)[O-])c2)cc1` (stereo not drawn) as the compound, how does the max response read?
**A.** 0.684%

**Q.** Which max response does the source give for `Cc1ccc(C(=O)N/C(=C/C=C/c2ccccc2)C(=O)NCc2ccco2)cc1` here?
**A.** 13.9% (active)
